High-throughput results deposited in PubChem by Broad Institute.
Rtt109 HAT inh = inhibitors of C. albicans Rtt109/Vps75 HAT, primary screen, biochemical, ThioGlo CoA-SH fluorescence, plate reader | purified Rtt109/Vps75, 4 h | inhibition, % at 34.9 µM | actives 0.16% (n = 330,000) | AID 540336, 2011;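 active = inhibition of at least 50% in every replicate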
PDI turbidity = inhibitors of human PDI, primary screen, biochemical, turbidity, single point, plate reader; inhibition, % at 10 µM; Protein disulfide-isomerase (Homo sapiens), P07237; PDI insulin aggregation turbidity, A650, 90 min; actives 0.052% (n = 350,000);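 active = mean inhibition across replicates of 30% or more, whatever share of single replicates reach that level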
SIRT5 block = SIRT5 desuccinylase inhibitors, primary screen, biochemical, fluorescence imaging, single point, set 5; NAD-dependent protein deacylase sirtuin-5, mitochondrial (Homo sapiens), Q9NXA8; inhibition, % at 15 µM; Purified SirT5, succinyl-peptide AMC, trypsin-coupled fluorescence; actives 1.1% (n = 330,000); in the data active = inhibition above about 15%
Target sequence (Q9NXA8 whole entry, looked up): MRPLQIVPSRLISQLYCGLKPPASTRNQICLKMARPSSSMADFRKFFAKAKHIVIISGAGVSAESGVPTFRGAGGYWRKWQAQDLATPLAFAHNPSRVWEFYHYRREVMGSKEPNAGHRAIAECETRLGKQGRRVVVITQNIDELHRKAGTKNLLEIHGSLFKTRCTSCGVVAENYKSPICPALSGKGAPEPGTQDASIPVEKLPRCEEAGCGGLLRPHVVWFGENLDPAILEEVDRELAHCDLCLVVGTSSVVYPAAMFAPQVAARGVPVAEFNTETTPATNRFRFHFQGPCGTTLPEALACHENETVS
DENV2 CPE = inhibitors of DENV2 cytopathic effect, primary screen, cell-based, plate reader, single concentration; CPE inhibition, % at 9.99 µM; DENV2-infected cells, cytopathic effect rescue; AID 651640, 2012; actives 1.7% (n = 350,000); in the data active = CPE inhibition above about 20%, passing the limit was not always enough; tested in BHK-21 cells
ERp5 block = inhibitors of ERp5-driven insulin aggregation, primary screen, biochemical, turbidity, absorbance 650 nm, single point. Protein disulfide-isomerase A6 (Homo sapiens), Q15084. 90 min. inhibition, % at 9.99 µM. actives 0.05% (n = 350,000);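 active = mean replicate inhibition above about 25%, with every replicate also reaching it, limit read from the data, passing the limit was not always enough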
Target sequence (Q15084 whole entry, looked up): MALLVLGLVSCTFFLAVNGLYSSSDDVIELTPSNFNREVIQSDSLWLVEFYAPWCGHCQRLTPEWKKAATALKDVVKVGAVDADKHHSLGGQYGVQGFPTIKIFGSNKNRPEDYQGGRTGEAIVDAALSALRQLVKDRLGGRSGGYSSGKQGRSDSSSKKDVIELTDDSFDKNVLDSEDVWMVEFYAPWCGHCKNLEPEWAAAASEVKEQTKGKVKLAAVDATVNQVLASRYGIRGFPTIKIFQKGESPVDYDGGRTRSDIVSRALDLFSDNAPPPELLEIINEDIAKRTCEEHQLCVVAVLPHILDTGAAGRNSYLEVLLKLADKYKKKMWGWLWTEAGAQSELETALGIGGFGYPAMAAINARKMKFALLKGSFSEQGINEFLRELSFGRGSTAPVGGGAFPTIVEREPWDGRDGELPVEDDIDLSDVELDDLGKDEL
Of the large screens only hits and unclear results are named; the others gave an inactive call. Only some compounds are listed: those with a hit (about 2.3% of all), similar ones and a draw of the others.

O=C(CSCc1ccccc1)Nc1ccccc1C(=O)Nc1ccc(C(=O)O)cc1	DENV2 CPE 32
Cc1ccc(N=C2NC(=O)/C(=C/c3cn(C)c4ccccc34)S2)cc1C	SIRT5 block 26
COc1ccccc1-c1cn(CC[C@H]2CC[C@@H](NC(=O)NC(C)C)[C@H](CO)O2)nn1	DENV2 CPE 28 (no result: Rtt109 HAT inh, PDI turbidity)
CNC(=O)C[C@@H]1CC[C@@H]2[C@@H](COc3ccc(NC(=O)c4cc(C)on4)cc3C(=O)N2C)O1	none (no result: Rtt109 HAT inh, PDI turbidity, SIRT5 block, ERp5 block)
Cc1ccc(/C=C2\C(=N)N3N=C(CC(=O)N4CCCCC4)SC3=NC2=O)cc1	none
CC1(OC(=O)CCc2ccccc2)C(=O)C=C2C=C(c3ccc(C#N)cc3)N(CC3CC3)C=C2C1=O (stereo not given)	none
CO[C@H]1CN(C)C(=O)c2ccc(NC(=O)NC(C)C)cc2OC[C@H](C)N(C(=O)CC2CC2)C[C@@H]1C	none (no result: Rtt109 HAT inh, PDI turbidity, ERp5 block)
C[C@@H]1CN([C@@H](C)CO)C(=O)c2cccc(NS(=O)(=O)c3ccc(Cl)cc3)c2O[C@H]1CN(C)C(=O)NC1CCCCC1	none (no result: Rtt109 HAT inh, PDI turbidity)
COc1ccccc1-c1ccccc1[C@@H]1[C@@H](C#N)N(C(=O)C2CCC2)[C@@H]1CO	DENV2 CPE 43.8 (no result: Rtt109 HAT inh, PDI turbidity)
CCCNC(=O)C[C@H]1CC[C@@H]2[C@H](COc3ccc(NC(=O)Nc4ccccc4)cc3C(=O)N2C)O1	none (no result: Rtt109 HAT inh, PDI turbidity, SIRT5 block, ERp5 block)
CO[C@@H]1CN(C)C(=O)c2cc(NC(=O)c3ccc(-c4ccccc4)cc3)ccc2OC[C@H](C)NC[C@H]1C	none (no result: Rtt109 HAT inh, PDI turbidity)
NC(Cc1ccc(F)cc1)c1csc(Nc2cc(NCc3ccco3)ncn2)n1 (stereo not given)	none (no result: Rtt109 HAT inh)
CO[C@H]1CN(C)C(=O)c2cc(NC(=O)CC(F)(F)F)ccc2OC[C@H](C)N(C(C)=O)C[C@H]1C	none (no result: Rtt109 HAT inh, PDI turbidity)
CCCN1[C@@H]2c3ccc(-c4ccccc4)c(=O)n3C[C@@H]2[C@@H](CO)[C@@H]1C(=O)NCCc1cn(C)cn1	none (no result: Rtt109 HAT inh, PDI turbidity)
CCCNC(=O)C[C@H]1CC[C@H]2[C@H](COc3ccc(NC(=O)Nc4c(C)noc4C)cc3C(=O)N2C)O1	none (no result: Rtt109 HAT inh, PDI turbidity)
CC(C)C#Cc1ccc2c(c1)O[C@H](CN(C)C(=O)c1cccc(F)c1)[C@H](C)CN([C@@H](C)CO)S2(=O)=O	none (no result: Rtt109 HAT inh, PDI turbidity)
C/C=C/c1cnc2c(c1)C(=O)N([C@@H](C)CO)C[C@H](C)[C@H](CN(C)Cc1ccccc1)O2	none (no result: Rtt109 HAT inh, PDI turbidity)
CCC(=O)N(C)C[C@H]1Oc2cc(C#CCN(C)C)ccc2S(=O)(=O)N([C@@H](C)CO)C[C@@H]1C	none (no result: Rtt109 HAT inh, PDI turbidity)
Cc1ccc([C@H]2N[C@]3(CCCN(Cc4ccc(Cl)cc4)C3=O)[C@H]3C(=O)N(C)C(=O)[C@@H]23)cc1	ERp5 block 26 (no result: Rtt109 HAT inh)
CNC[C@H]1Oc2ccc(NC(=O)C3CCCCC3)cc2CC(=O)N([C@@H](C)CO)C[C@@H]1C	none (no result: Rtt109 HAT inh, PDI turbidity)
Cc1ccc(S(=O)(=O)Nc2ccc3c(c2)C(=O)N([C@H](C)CO)C[C@H](C)[C@@H](CN(C)S(C)(=O)=O)OCCCC[C@@H](C)O3)cc1	none (no result: Rtt109 HAT inh, PDI turbidity)
CCOc1ccc2nc(NC(=O)CS(=O)(=O)c3ccc(C)cc3)sc2c1	SIRT5 block 32 (no result: DENV2 CPE)
O=c1oc2ccccc2c(Nc2ccccc2O)c1[N+](=O)[O-]	SIRT5 block 17
CC1=C/C(=C(\c2cc(C)c(O)c(Br)c2)c2ccccc2S(=O)(=O)O)C=C(Br)C1=O	SIRT5 block 16
O=C1N[C@@H](Cc2ccccc2)[C@@H](c2ccco2)O1	SIRT5 block 45, DENV2 CPE inconclusive
C[C@@H]1CN([C@@H](C)CO)C(=O)c2cc(NS(C)(=O)=O)ccc2O[C@@H](C)CCCCO[C@@H]1CN(C)C(=O)Nc1ccc(C(F)(F)F)cc1	DENV2 CPE 46 (no result: Rtt109 HAT inh, PDI turbidity)
CN(CC(=O)Nc1ccccc1C(F)(F)F)C(=O)c1ccc(N2C(=O)CCC2=O)cc1	SIRT5 block 17
COc1ccccc1C#Cc1ccc2c(c1)[C@@H]1[C@@H](CCN1C(=O)c1ccccc1)[C@H](CO)N2	DENV2 CPE 45 (no result: Rtt109 HAT inh, PDI turbidity)
C[C@H](CO)N1C[C@H](C)[C@@H](CN(C)S(=O)(=O)c2cccs2)Oc2ccc(NS(=O)(=O)c3cn(C)cn3)cc2CC1=O	none (no result: Rtt109 HAT inh, PDI turbidity)
COc1ccc(S(=O)(=O)N(C)C[C@@H]2Oc3ncc(/C=C/c4ccccc4)cc3C(=O)N([C@@H](C)CO)C[C@@H]2C)cc1	none (no result: Rtt109 HAT inh, PDI turbidity)
CCOC(=O)Cc1csc(NC(=O)c2cc(C)cc(C)c2)n1	SIRT5 block 16
Cc1ccc(NC(=O)C2CCCCC2)cc1C	DENV2 CPE 70 (no result: SIRT5 block)
O=C1NC[C@@H](CCCCN2CCN(Cc3ccccc3)C(=O)C2=O)N(CCC2CCCCC2)C1=O	DENV2 CPE 21.4 (no result: Rtt109 HAT inh, PDI turbidity)
NC(=O)/C(=C/c1ccco1)C(N)=S	SIRT5 block 17
COc1ccc(CN(C)C[C@H]2Oc3ccc(NS(=O)(=O)c4ccccc4)cc3C(=O)N([C@H](C)CO)C[C@H]2C)cc1	none (no result: Rtt109 HAT inh, PDI turbidity)
CO[C@H]1O[C@H](CO)[C@@H](OC(=O)Nc2cccc(F)c2)[C@H](OC(=O)Nc2ccccc2)[C@H]1OC(=O)Nc1ccccc1	none (no result: Rtt109 HAT inh, PDI turbidity)
C[C@@H]1CN([C@H](C)CO)C(=O)c2cc(C3=CCCCC3)cnc2O[C@@H]1CN(C)C(=O)Cc1cccnc1	DENV2 CPE 56 (no result: Rtt109 HAT inh, PDI turbidity)
Cc1ccccc1-c1cnc(C(O)c2cccc(C)c2C)[nH]1 (stereo not given)	DENV2 CPE 20.6 (no result: Rtt109 HAT inh)
Cc1cc2oc(=O)cc(Cn3ccnc3)c2cc1Cl	DENV2 CPE 26 (no result: Rtt109 HAT inh)
C[C@@H]1CN([C@H](C)CO)C(=O)c2cc(-c3ccc(F)cc3)cnc2O[C@H]1CN(C)C(=O)Cc1ccccn1	SIRT5 block 23 (no result: Rtt109 HAT inh, PDI turbidity)
CCCN1Cc2cccc(C(=O)Nc3ccc4c(c3)OCCO4)c2C1=O	DENV2 CPE 94 (no result: PDI turbidity, SIRT5 block)
CC(C)c1onc(C(=O)N2CCN(Cc3ccccc3)CC2)c1[N+](=O)[O-]	DENV2 CPE 168.1 (no result: PDI turbidity, SIRT5 block)
COc1ccc(NC(=O)N[C@H]2CC[C@H](CCn3cc(-c4ccccc4)nn3)O[C@@H]2CO)cc1	DENV2 CPE 37 (no result: Rtt109 HAT inh, PDI turbidity)
O=C(O)C(Cc1ccccc1)N1C(=O)/C(=C/c2cccs2)SC1=S (stereo not given)	Rtt109 HAT inh 56
CN(C)CC#Cc1ccc([C@H]2[C@@H](CO)N3CCCCN(C(=O)C4CCCC4)C[C@@H]23)cc1	none (no result: Rtt109 HAT inh, PDI turbidity)
CCCCCCCNC(=O)C1(CC2CC(c3ccccc3)=NO2)CCN(C(=O)c2ccccc2)CC1 (stereo not given)	DENV2 CPE 24
CC1(OC(=O)CCc2ccccc2)C(=O)C=C2C=C(c3ccc(C#N)cc3)N(c3ccccc3)C=C2C1=O (stereo not given)	DENV2 CPE 41 (no result: SIRT5 block)
